# Activity calls are given as the source filed them. The calls were made as follows: active = hit-call score of the fitted dose curve at least 0.9, where 1 is the maximum; inactive = score below 0.9.
# Experiments:
# [1] = read-out: Interleukin-1 alpha (IL1a), IL1A (gene 3552); assay: BSK_LPS_IL1a: BioMAP Diversity Plus: LPS Assay for Interleukin-1 alpha (IL1a) Biomarker Activity (AID 2283080); details: primary human HUVEC with PBMC; actives raise or lower the signal
# Outline: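 Human umbilical vein endothelial cells co-cultured with peripheral blood mononuclear cells were LPS-stimulated and exposed to test chemicals for 24 h. IL-1 alpha was quantified by ELISA, with bidirectional curve fitting against DMSO as the negative control and baseline.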
# [2] = read-out: Monocyte Chemoattractant Protein-1 (MCP1), CCL2 (gene 6347); assay: BSK_LPS_MCP1: BioMAP Diversity Plus: LPS Assay for Monocyte Chemoattractant Protein-1 (MCP1) Biomarker Activity (AID 2283081); details: primary human HUVEC with PBMC; actives raise or lower the signal
# Outline: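 HUVEC plus PBMC co-culture (human primary cells, LPS system) exposed to test chemical for 24 h; MCP-1 measured by ELISA. Bidirectional curve fitting against DMSO baseline; parallel SRB total-protein staining flags overt cytotoxicity.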
# [3] = BSK_LPS_PGE2: BioMAP Diversity Plus: LPS Assay for Prostaglandin E2 (PGE2) Biomarker Activity (AID 2283082); details: primary human HUVEC with PBMC; actives raise or lower the signal
# Outline: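 Endpoint derived from bidirectional curve fitting versus DMSO of ELISA-measured PGE2 in LPS-stimulated human primary vascular co-culture (HUVEC with PBMC) harvested at 24 h.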
# [4] = read-out: Macrophage colony-stimulating factor (MCSF), CSF1 (gene 1435); assay: BSK_LPS_MCSF: BioMAP Diversity Plus: LPS Assay for Macrophage colony-stimulating factor (MCSF) Biomarker Activity (AID 2283083); details: primary human HUVEC with PBMC; actives raise or lower the signal
# Outline: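 Human umbilical vein endothelial cells co-cultured with peripheral blood mononuclear cells were exposed to compound for 24 h. M-CSF levels were measured by ELISA, and bidirectional curve fitting used DMSO as the negative control and baseline.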
# [5] = read-out: Tissue Factor, F3 (gene 2152); assay: BSK_LPS_TissueFactor: BioMAP Diversity Plus: LPS Assay for Tissue Factor Biomarker Activity (AID 2283084); details: primary human HUVEC with PBMC; actives raise or lower the signal
# Outline: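 Human umbilical vein endothelial cells co-cultured with peripheral blood mononuclear cells were dosed and stimulated with LPS. Cell-surface CD142 was quantified by ELISA at 24 h. Activity was fitted bidirectionally against DMSO baseline.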
# [6] = read-out: Tumor necrosis factor (Homo sapiens) (UniProt P01375); assay: BSK_LPS_TNFa: BioMAP Diversity Plus: LPS Assay for Tumour Necrosis Factor alpha (TNFa) Biomarker Activity (AID 2283085); details: primary human HUVEC with PBMC; actives raise or lower the signal
# Outline: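 Primary human vascular co-culture of HUVEC and PBMC; TNFa ELISA 24 h after treatment, analysed as increase or decrease relative to DMSO control.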
# [7] = read-out: Vascular cell adhesion molecule 1 (VCAM1), VCAM1 (gene 7412); assay: BSK_LPS_VCAM1: BioMAP Diversity Plus: LPS Assay for Vascular cell adhesion molecule 1 (VCAM1) Biomarker Activity (AID 2283086); details: primary human HUVEC with PBMC; actives raise or lower the signal
# Outline: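 Primary human vascular co-culture (umbilical vein endothelium plus PBMC) stimulated with LPS received chemical; 24 h later VCAM-1 was read by ELISA. Overt cytotoxicity was assessed by sulforhodamine B staining of parallel cultures at the same time point.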
# CD38, CD38 (gene 952) = assay: BSK_SAg_CD38: BioMAP Diversity Plus: SAg Assay for CD38 Biomarker Activity (AID 2283087); details: primary human HUVEC with PBMC; actives raise or lower the signal
# Outline: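 Fluorescence ELISA of cell-surface CD38 served as the read-out, with either increase or decrease fitted against DMSO controls. Cells were a human umbilical vein endothelium plus PBMC co-culture under SEB/TSST-1 stimulation, measured 24 h after dosing.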
# CD69, CD69 (gene 969) = assay: BSK_SAg_CD69: BioMAP Diversity Plus: SAg Assay for CD69 Biomarker Activity (AID 2283089); details: primary human HUVEC with PBMC; actives raise or lower the signal
# Outline: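 Values derive from bidirectional fitting relative to DMSO vehicle. Cells: umbilical vein endothelium plus peripheral blood mononuclear cells, treated 24 h before fluorescent ELISA for CD69.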
# [8] = read-out: Monocyte Chemoattractant Protein-1 (MCP1), CCL2 (gene 6347); assay: BSK_SAg_MCP1: BioMAP Diversity Plus: SAg Assay for Monocyte Chemoattractant Protein-1 (MCP1) Biomarker Activity (AID 2283090); details: primary human HUVEC with PBMC; actives raise or lower the signal
# Outline: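 MCP-1 levels in the endothelial–PBMC SAg co-culture were quantified by ELISA at 24 h post-dosing; both increases and decreases versus DMSO scored. Cytotoxicity monitored by SRB total protein in parallel cultures.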
# [9] = read-out: E-selectin (Homo sapiens) (UniProt P16581); assay: BSK_SAg_Eselectin: BioMAP Diversity Plus: SAg Assay for Eselectin Biomarker Activity (AID 2283091); details: primary human HUVEC with PBMC; actives raise or lower the signal
# Outline: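 HUVEC co-cultured with PBMC, compound dosed then read at 24 h; E-selectin measured by ELISA. Activity fitted bidirectionally against DMSO as negative control and baseline.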
# [10] = read-out: Monokine induced gamma interferon (MIG), CXCL9 (gene 4283); assay: BSK_SAg_MIG: BioMAP Diversity Plus: SAg Assay for Monokine induced gamma interferon (MIG) Biomarker Activity (AID 2283092); details: primary human HUVEC with PBMC; actives raise or lower the signal
# Outline: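 Values reflect bidirectional fitting of ELISA-measured MIG against DMSO vehicle, taken 24 h after dosing of a co-culture of human umbilical vein endothelial cells and peripheral blood mononuclear cells.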
# [11] = BSK_SAg_PBMCCytotoxicity: PBMC Cytotoxicity Assessment in the BioMAP Diversity Plus: SAg Assay (AID 2283093); details: primary human HUVEC with PBMC;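 also: PBMC viability measured as Alamar Blue reduction fluorescence at 546/580 nm; fitted both ways against DMSO so a hit may be loss or gain of signal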;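 as to AC50: PBMC superantigen activated with SEB plus TSST-1 one hour after compound addition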
# Outline: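 Compound added to 75,000 PBMC/well for 1 h; SEB and TSST-1 then added at 20 ng/mL final each; 90 h incubation; Alamar Blue 6 h; read 546/580 nm ex/em. Activity fitted bidirectionally relative to DMSO baseline.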
# [12] = read-out: Interleukin-8 (IL8), CXCL8 (gene 3576); assay: BSK_SAg_IL8: BioMAP Diversity Plus: SAg Assay for Interleukin-8 (IL8) Biomarker Activity (AID 2283094); details: primary human HUVEC with PBMC; actives raise or lower the signal
# Outline: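 In this co-culture of human umbilical vein endothelium with peripheral blood mononuclear cells, IL-8 is assayed by ELISA at 24 h. DMSO serves as baseline for bidirectional curve fitting.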
# [13] = BSK_SAg_Proliferation: Cell Proliferation Assessment in the BioMAP Diversity Plus: SAg Assay (AID 2283095); details: primary human HUVEC with PBMC;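 also: relative cell number as total protein by SRB absorbance in sub-confluent culture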
# Outline: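 Readout is SRB-stained protein (560 nm) in a primary human HUVEC and PBMC co-culture; sub-confluent cultures are read at 96 h. Activity is fitted bidirectionally using DMSO as baseline.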
# [14] = BSK_SAg_SRB: Viability Assessment in the BioMAP Diversity Plus: SAg Assay (AID 2283096); details: primary human HUVEC with PBMC;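 also: cells read one day after compound addition; hits may be either gain or loss of signal compared with DMSO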
# Outline: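 Total protein by sulforhodamine B staining, 24 h after dosing, in HUVEC–PBMC co-culture; DMSO-referenced bidirectional fitting.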
# CD40, CD40 (gene 958) = assay: BSK_SAg_CD40: BioMAP Diversity Plus: SAg Assay for CD40 Biomarker Activity (AID 2283088); details: primary human HUVEC with PBMC; actives raise or lower the signal
# Outline: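 Human umbilical vein endothelial cells co-cultured with PBMC; CD40 levels measured by ELISA with fluorescence read-out 24 h after chemical dosing. Gain or loss of signal fitted bidirectionally against DMSO baseline.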
# Sequence of Tumor necrosis factor (Homo sapiens) (P01375 whole entry, looked up): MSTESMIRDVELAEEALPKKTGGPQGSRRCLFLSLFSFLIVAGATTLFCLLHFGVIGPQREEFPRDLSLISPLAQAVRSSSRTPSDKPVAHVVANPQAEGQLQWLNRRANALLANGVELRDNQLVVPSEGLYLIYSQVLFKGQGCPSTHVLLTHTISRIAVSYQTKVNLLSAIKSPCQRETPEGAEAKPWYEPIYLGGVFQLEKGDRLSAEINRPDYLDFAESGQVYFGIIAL
# Sequence of E-selectin (Homo sapiens) (P16581 whole entry, looked up): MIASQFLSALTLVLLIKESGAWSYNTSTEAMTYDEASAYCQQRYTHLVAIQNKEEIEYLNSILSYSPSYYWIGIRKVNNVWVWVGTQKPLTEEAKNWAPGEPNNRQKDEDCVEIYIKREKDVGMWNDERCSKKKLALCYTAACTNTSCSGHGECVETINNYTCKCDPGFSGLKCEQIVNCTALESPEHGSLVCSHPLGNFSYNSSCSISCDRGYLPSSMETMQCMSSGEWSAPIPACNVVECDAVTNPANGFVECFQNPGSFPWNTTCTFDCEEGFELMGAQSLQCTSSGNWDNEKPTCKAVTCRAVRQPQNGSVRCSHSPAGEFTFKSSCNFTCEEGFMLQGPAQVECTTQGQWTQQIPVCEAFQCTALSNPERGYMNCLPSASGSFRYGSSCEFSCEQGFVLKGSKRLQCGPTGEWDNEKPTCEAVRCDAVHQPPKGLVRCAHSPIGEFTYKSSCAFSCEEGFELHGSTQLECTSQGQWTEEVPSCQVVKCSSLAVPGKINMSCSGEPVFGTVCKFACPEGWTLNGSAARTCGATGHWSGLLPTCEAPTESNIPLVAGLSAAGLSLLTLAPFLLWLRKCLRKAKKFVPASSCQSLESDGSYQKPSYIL
smiles,measurement,setting,value
Clc1cc(Cl)c(Cl)c(Cl)c1Cl,AC50,[1],16.2 µM (active)
same,outcome,[2],inactive
same,outcome,[3],inactive
same,outcome,[4],inactive
same,outcome,[5],inactive
same,outcome,[6],inactive
same,outcome,[7],inactive
same,outcome,"CD38, CD38 (gene 952)",inactive
same,outcome,"CD69, CD69 (gene 969)",inactive
same,outcome,[8],inactive
same,outcome,[9],inactive
same,outcome,[10],inactive
same,outcome,[11],inactive
same,outcome,[12],inactive
same,outcome,[13],inactive
same,outcome,[14],inactive
CC1=CC=C(C(C)C)CC1,outcome,[1],inactive
same,outcome,[2],inactive
same,outcome,[3],inactive
same,outcome,[4],inactive
same,outcome,[5],inactive
same,outcome,[6],inactive
same,outcome,[7],inactive
same,outcome,"CD38, CD38 (gene 952)",inactive
same,outcome,"CD40, CD40 (gene 958)",inactive
same,outcome,[8],inactive
same,outcome,[9],inactive
same,outcome,[10],inactive
same,outcome,[11],inactive
same,outcome,[12],inactive
same,outcome,[13],inactive
same,outcome,[14],inactive
C=CC(=O)OCCCCCCCC(C)C,outcome,[1],inactive
same,outcome,[2],inactive
same,outcome,[3],inactive
same,outcome,[4],inactive
same,outcome,[5],inactive
same,outcome,[6],inactive
same,outcome,[7],inactive
same,outcome,"CD38, CD38 (gene 952)",inactive
same,outcome,"CD40, CD40 (gene 958)",inactive
same,outcome,[8],inactive
same,outcome,[9],inactive
same,outcome,[10],inactive
same,AC50,[11],20 µM (active)
same,outcome,[12],inactive
same,AC50,[13],23.3 µM (active)
same,outcome,[14],inactive
C=C(C)C(=O)OCCCCCCCCCCCC,outcome,[1],inactive
same,outcome,[2],inactive
same,outcome,[3],inactive
same,outcome,[4],inactive
same,outcome,[5],inactive
same,AC50,[6],32.6 µM (active)
same,outcome,[7],inactive
same,outcome,"CD38, CD38 (gene 952)",inactive
same,outcome,"CD69, CD69 (gene 969)",inactive
same,outcome,[8],inactive
same,outcome,[9],inactive
same,outcome,[10],inactive
same,outcome,[11],inactive
same,outcome,[12],inactive
same,outcome,[13],inactive
same,outcome,[14],inactive

# Reference: PubChem BioAssay (EPA / NIEHS)
